Assay outcomes as filed in PubChem BioAssay.
IDE inh – inhibitors of human insulin-degrading enzyme in cells. P14735. HEK cells, FAbetaB cleavage, fluorescence polarization. inhibition, % at 5.59 µM. 0.41% of 320,000 active;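 active means percent inhibition above the average of all tested compounds plus 3 SD, set per screening campaign, cut at about 16% in these data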;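 further: IDE supplied by intact live HEK cells; FP after avidin binding of uncleaved biotin substrate so inhibition keeps polarization high; 0% = DMSO wells and 100% = 60 µM reference IDE inhibitor Ii1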
Calb FLC – C. albicans growth modulation with fluconazole; C. albicans CaCi-2 (fluconazole-resistant clinical isolate) + fluconazole, Alamar Blue growth, 48 h; growth inhibition, % (test concentration not listed); 0.57% of 300,000 active; AID 1979;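 active means growth inhibition above about 58% in most replicates, limit read from the data, passing the limit was not always enough; inconclusive means exactly half the replicates above a set limit; inactive means most replicates below a set limit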;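 further: all wells also contain fluconazole at 8 µg/ml as a sub-toxic cotreatment; 0% = median of DMSO wells and 100% = median of geldanamycin control wells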
Rin1-Abl PPI inh – blocks binding of human Rin1 to Abl; 0.4% of 360,000 active; TR-FRET Rin1/Abl binding, biochemical; inhibition, % at 7.35 µM; P00519+Q13671; in the data active means inhibition above about 5%, passing the limit was not always enough
Target sequence (P00519 whole entry, looked up): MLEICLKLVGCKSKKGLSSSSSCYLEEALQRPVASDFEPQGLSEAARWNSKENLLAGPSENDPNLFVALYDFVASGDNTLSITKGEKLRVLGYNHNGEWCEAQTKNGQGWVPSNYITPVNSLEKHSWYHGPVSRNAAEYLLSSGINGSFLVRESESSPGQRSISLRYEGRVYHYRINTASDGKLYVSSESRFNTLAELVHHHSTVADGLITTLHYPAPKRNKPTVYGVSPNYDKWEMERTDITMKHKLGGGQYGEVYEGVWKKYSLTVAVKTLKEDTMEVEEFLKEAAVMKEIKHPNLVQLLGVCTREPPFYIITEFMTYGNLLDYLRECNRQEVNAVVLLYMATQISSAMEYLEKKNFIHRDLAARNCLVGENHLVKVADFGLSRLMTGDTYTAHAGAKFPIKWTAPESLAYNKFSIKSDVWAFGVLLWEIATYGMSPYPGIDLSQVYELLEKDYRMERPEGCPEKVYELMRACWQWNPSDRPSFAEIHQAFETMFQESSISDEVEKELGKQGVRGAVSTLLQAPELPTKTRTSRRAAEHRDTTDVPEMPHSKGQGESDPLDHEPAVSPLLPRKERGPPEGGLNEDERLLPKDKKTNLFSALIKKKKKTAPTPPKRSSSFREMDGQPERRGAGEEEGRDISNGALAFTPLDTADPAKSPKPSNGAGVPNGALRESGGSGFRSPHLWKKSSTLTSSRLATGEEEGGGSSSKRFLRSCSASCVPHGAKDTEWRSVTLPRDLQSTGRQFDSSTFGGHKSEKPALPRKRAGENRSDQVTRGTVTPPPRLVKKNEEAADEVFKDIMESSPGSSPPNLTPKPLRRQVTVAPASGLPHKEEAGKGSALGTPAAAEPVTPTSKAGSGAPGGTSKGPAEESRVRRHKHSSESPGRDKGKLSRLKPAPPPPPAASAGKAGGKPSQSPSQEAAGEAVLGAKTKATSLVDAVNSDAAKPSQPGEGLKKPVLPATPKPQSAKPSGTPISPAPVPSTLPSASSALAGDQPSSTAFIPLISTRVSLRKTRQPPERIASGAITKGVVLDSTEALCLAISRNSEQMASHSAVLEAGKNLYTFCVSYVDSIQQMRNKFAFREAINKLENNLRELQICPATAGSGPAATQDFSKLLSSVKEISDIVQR
Target sequence (Q13671 whole entry, looked up): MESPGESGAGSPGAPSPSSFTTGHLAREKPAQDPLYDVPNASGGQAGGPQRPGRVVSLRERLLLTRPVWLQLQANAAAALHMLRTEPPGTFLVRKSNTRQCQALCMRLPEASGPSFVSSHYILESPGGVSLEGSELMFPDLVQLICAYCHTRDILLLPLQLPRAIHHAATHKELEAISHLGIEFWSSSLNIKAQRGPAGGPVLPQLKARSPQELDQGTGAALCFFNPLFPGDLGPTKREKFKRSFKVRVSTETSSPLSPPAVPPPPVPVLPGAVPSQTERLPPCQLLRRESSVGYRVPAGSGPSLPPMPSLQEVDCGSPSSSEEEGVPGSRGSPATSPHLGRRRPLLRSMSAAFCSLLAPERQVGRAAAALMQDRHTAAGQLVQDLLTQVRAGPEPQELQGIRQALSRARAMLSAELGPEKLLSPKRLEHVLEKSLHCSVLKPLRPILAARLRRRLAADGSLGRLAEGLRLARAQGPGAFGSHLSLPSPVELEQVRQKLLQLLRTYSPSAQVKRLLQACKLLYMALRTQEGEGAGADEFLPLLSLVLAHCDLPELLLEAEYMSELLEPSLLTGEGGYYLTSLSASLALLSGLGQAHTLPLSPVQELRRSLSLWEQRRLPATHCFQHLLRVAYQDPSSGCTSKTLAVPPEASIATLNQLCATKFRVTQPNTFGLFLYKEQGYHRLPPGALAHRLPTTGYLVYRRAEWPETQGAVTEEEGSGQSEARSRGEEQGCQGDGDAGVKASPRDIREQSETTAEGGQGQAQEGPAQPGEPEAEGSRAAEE
TPT1 inh – C. albicans TPT1 enzyme inhibition; inhibition, % at 5 µM; recombinant caTPT1, FP RNA substrate dephosphorylation; 0.81% of 300,000 active;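 active means inhibition above the mean of all tested compounds plus 3 SD, set per screening campaign, cut at about 24% in these data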;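 further: plate controls were DMSO alone for no effect and ferristatin control at 100 nM for full effect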
Rpn11 inh – Rpn11 (human) deubiquitinase inhibition; O00487; human 26S proteasome, Ub4-pepOG fluorescence polarization; 20S core pre-blocked with epoxomicin; inhibition, % at 20 µM; 0.59% of 360,000 active; AID 588493;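 active means inhibition at 20 µM, scaled to each plate's controls, above about 33%, limit read from the data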
IDE cell activ – boosts human insulin-degrading enzyme activity in HEK cells; FAbeta-B cleavage, fluorescence polarization; 0% vehicle, 100% cell-free pure enzyme wells; activation, % at 5.96 µM; 0.073% of 340,000 active;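 active means activation above the mean of all tested compounds plus 3 SD, set per screening campaign, cut at about 17% in these data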
* marks the source's active call; other numbers are inactive results. In the library only some 2.3% were active in any assay of this set; here they are far more common.

For CC(C)(C)C(=O)NC(=S)NNC(=O)c1ccc(-c2ccccc2)cc1 the results were IDE inh 2, Calb FLC 98*, Rin1-Abl PPI inh -1, TPT1 inh 1, Rpn11 inh 10 and IDE cell activ 4.
Cc1cc(C(=O)Nc2nc(-c3ccccn3)cs2)ccc1[N+](=O)[O-] was read as IDE inh -1, Calb FLC 110*, Rin1-Abl PPI inh 2, TPT1 inh 0, Rpn11 inh 12 and IDE cell activ -2.
For COc1cc(C(Nc2ccccn2)c2ccc3ccc(C)nc3c2O)cc(OC)c1O (configuration not stated) the results were IDE inh 6, Calb FLC 113*, Rin1-Abl PPI inh -3, TPT1 inh 1, Rpn11 inh 15 and IDE cell activ -6.
Screening CC(CNC(=O)CC[C@H]1O[C@@H](n2cnc3c(NC(=O)c4ccccc4)ncnc32)[C@H](O)[C@@H]1O)c1ccccc1 (some centres not stated) returned Rin1-Abl PPI inh 3 and Rpn11 inh 0.
Screening COc1cc2nc(SCc3ccc(F)cc3)n(Cc3cccs3)c(=N)c2cc1OC returned IDE inh 7, Calb FLC 24, Rin1-Abl PPI inh -4, TPT1 inh -1, Rpn11 inh 3 and IDE cell activ 2.
For O=C(O)C(Cc1ccccc1)N1C(=O)/C(=C/c2cccs2)SC1=S (configuration not stated) the results were Rin1-Abl PPI inh 1 and Rpn11 inh 2.
COCCN(C(=O)Cn1c(C(F)(F)F)nc2ccccc21)c1c(N)n(Cc2ccccc2)c(=O)[nH]c1=O was read as IDE inh 2, Calb FLC 7, Rin1-Abl PPI inh 0, TPT1 inh -1, Rpn11 inh -4 and IDE cell activ 3.
Screening COc1ccc(C2=NN(C(=O)CCC(=O)O)C(c3cccs3)C2)cc1 (configuration not stated) returned IDE inh 5, Calb FLC 6, Rin1-Abl PPI inh 3, TPT1 inh 0, Rpn11 inh 5 and IDE cell activ 2.
Screening O=c1cc(CSc2ccc(Cl)cc2)nc(-c2ccccn2)[nH]1 returned IDE inh -4, Calb FLC 112*, Rin1-Abl PPI inh -1, TPT1 inh 6, Rpn11 inh 20 and IDE cell activ 4.
O=c1[nH]c(C(Cl)Cl)nc2sc3c(c12)CCN(Cc1ccccc1)C3 was read as IDE inh -1, Calb FLC 2, Rin1-Abl PPI inh 2, TPT1 inh 10, Rpn11 inh -45 and IDE cell activ 2.
NC[C@H](Cc1ccccc1)NCCCCC1CCCCC1 was read as IDE inh 4, Rin1-Abl PPI inh -1, Rpn11 inh -6 and IDE cell activ 6.
`CCCc1cc(=O)[nH]c(-n2[nH]c3c(c2=O)CCCC3)n1` gave IDE inh 19*, Calb FLC 46, Rin1-Abl PPI inh -1, TPT1 inh 17, Rpn11 inh 8 and IDE cell activ -1.
Screening COc1ccc(OC)c(S(=O)(=O)N/N=C\c2c[nH]c3ccccc23)c1 returned Calb FLC 12, Rin1-Abl PPI inh 3, Rpn11 inh 5 and IDE cell activ 3.
`O=C1N[C@H](Cc2ccccc2)COC(=O)[C@H](Cc2ccc(F)cc2)CC/C=C/C[C@@H]1CC(=O)N(CCO)Cc1ccccc1` gave IDE inh 2, Rin1-Abl PPI inh 2, Rpn11 inh 0 and IDE cell activ 6.
`C=CCOc1ccc(/C=C2\SC(=S)N(NS(=O)(=O)c3ccc(C)cc3)C2=O)cc1` gave IDE inh 3, Calb FLC 88*, Rin1-Abl PPI inh 0, TPT1 inh -2, Rpn11 inh -3 and IDE cell activ 2.
CC(=O)NC1CCCN(O)C(=O)/C=C(\C)CCOC(=O)C(NC(C)=O)CCCN(O)C(=O)/C=C(\C)CCOC(=O)C(NC(C)=O)CCCN(O)C(=O)/C=C(\C)CCOC1=O (configuration not stated) was read as IDE inh -11, Calb FLC 86*, Rin1-Abl PPI inh 1, TPT1 inh -1 and Rpn11 inh -3.
C#CCOCCOCCOCCNc1nc(N2CCN(C(=O)CCCCCCCCCCNC(=O)[C@H](CCCCN)n3cc(C)nn3)CC2)nc(N2CCN(C(=O)CCCCCCCCCCNC(=O)[C@@H]([C@H](C)O)n3cc(C)nn3)CC2)n1 was read as IDE inh 6, Rin1-Abl PPI inh 6, TPT1 inh -3, Rpn11 inh 2 and IDE cell activ 21*.
For Cc1ccc(S(=O)(=O)CC2CSc3nc4ccccc4n32)cc1 (configuration not stated) the results were IDE inh 9, Calb FLC 88*, Rin1-Abl PPI inh -1, TPT1 inh -3, Rpn11 inh 10 and IDE cell activ 1.
Cc1ccc(OCC(=O)N2N=C(C(F)(F)F)CC2(O)C(C)(C)C)cc1C (configuration not stated) was read as IDE inh 14, Calb FLC -16, Rin1-Abl PPI inh 2, TPT1 inh -5, Rpn11 inh -3 and IDE cell activ 6.
`CCOC(=O)C1CCN(Cc2nc3ccc([N+](=O)[O-])cc3c(=O)n2-c2ccc(OC)cc2OC)CC1` gave IDE inh -1, Calb FLC 0, Rin1-Abl PPI inh 0, TPT1 inh -3, Rpn11 inh 2 and IDE cell activ 3.
FC(F)(F)c1ccccc1NC(=S)NN=C1CCCCCC1 was read as IDE inh -2, Calb FLC 95* and TPT1 inh -6.
O=C(NNc1nc2ccc(Cl)cc2s1)c1cc(-c2cccs2)nc2ccccc12 was read as IDE inh 1, Calb FLC 86*, Rin1-Abl PPI inh -4, TPT1 inh 1, Rpn11 inh 23 and IDE cell activ -1.
For C(=Cc1c[nH]c2ccccc12)c1nccc2ccccc12 the results were Rin1-Abl PPI inh -9, Rpn11 inh 39 and IDE cell activ -8.
CC(=O)Nc1cccc(NC(=O)COc2ccc3c(c2)OCO3)c1 was read as IDE inh -5, Calb FLC 1, Rin1-Abl PPI inh -4, TPT1 inh 2, Rpn11 inh -2 and IDE cell activ 8.
CCCCNC(=O)c1cn(C)c2ccc(S(=O)(=O)N3CCCC3)cc2c1=O was read as IDE inh 6, Calb FLC 85*, Rin1-Abl PPI inh 1, TPT1 inh -1, Rpn11 inh -7 and IDE cell activ 9.
`Nc1ccc(S(=O)(=O)NNC(=O)C(=O)NNc2ccccc2)cc1` gave IDE inh -3, Calb FLC 106*, Rin1-Abl PPI inh -1, TPT1 inh -4, Rpn11 inh -6 and IDE cell activ 3.
COc1cccc(C(C)(O)c2nc(-c3cccc(C(C)C)c3)cs2)c1 (configuration not stated) was read as Rin1-Abl PPI inh 1 and Rpn11 inh -2.
`COc1ccc(-c2cc(C3CCN(Cc4cccc(C(F)(F)F)c4)CC3)[nH]n2)cc1` gave IDE inh -3, Calb FLC 70*, Rin1-Abl PPI inh 0, TPT1 inh -1, Rpn11 inh 3 and IDE cell activ 1.
